# Laboratory results as given in PubChem BioAssay (Tox21).
# Where “and” joins values, the source holds several entries; their conditions need not be identical. Equal values may be shown once. Records with an inconclusive call do not appear. Where a call stands in place of a potency, no number is given. The source holds several records for some structures; these can differ, active in one and inactive in another. Calls of active or inactive are those of the source. Unless noted, calls come from the whole dose curve; as a rule, active = well fitted curve in the direction sought with a large enough effect in the repeat runs; inconclusive = weak or mixed curves; inactive = no such curve, though single readings can be large; an effect the other way counts as inactive or inconclusive.
# Experiments:
# [1] = A CellTox Green Cytotoxicity Assay to monitor cytotoxicity in HepG2 cells - 8 hour (AID 1224890); note: nearly all actives have a fitted effect of over 45% in size; note: potency is the fitted concentration of half-maximal effect
# Outline: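 HepG2 cells, 600/well, preincubated 5 h with CellTox Green dye, then exposed to Tox21 compounds in DMSO at 37 C for up to 40 h. Dead-cell DNA fluorescence read at the indicated time point.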
# [2] = qHTS assay to identify small molecule antagonists of the androgen receptor (AR) signaling pathway using the MDA cell line in the presence of 0.5 nM R1881 - cell viability counter screen (AID 1259242); note: nearly all actives have a fitted effect of over 45% in size; note: potency is the fitted concentration of half-maximal effect
# Outline: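 MDA-kb2 cells (MMTV-luciferase, AR/GR responsive) were treated with compounds plus 0.5 nM R1881 (final) for 16 hr at 37C, 0% CO2. Viability was then read in the same wells as live-cell protease fluorescence (CellTiter-Fluor, 30 min).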
# [3] = qHTS assay to identify small molecule phospholipidosis (PLD) inducers (AID 1259344; active = well fitted curve in the direction sought with a large enough effect; an effect the other way counts as inactive or inconclusive; note: potency is the fitted concentration of half-maximal effect)
# Outline: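 Fluorescent phospholipid staining (LipidTOX Red) measured by automated microscopy in fixed HepG2 cells after 24 h treatment; nuclei counterstained with Hoechst 33342; amiodarone as reference inducer.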
# [4] = qHTS assay to identify small molecule HDAC inhibitors (AID 1259364); note: nearly all actives have a fitted effect of over 45% in size; note: potency is the fitted concentration of half-maximal effect; for activity change, negative = inhibition: top concentration of the series differs between compounds
# Outline: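 Wild-type HCT-116 cells, plated overnight at 37 C, exposed to compounds 2 hr at 37 C; luminogenic HDAC-Glo substrate then added 30 min at room temperature. Luminescence reports relative endogenous class I/II HDAC activity.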
# [5] = qHTS assay to identify small molecule HDAC inhibitors - cell viability counter screen (AID 1259365); note: nearly all actives have a fitted effect of over 50% in size; note: potency is the fitted concentration of half-maximal effect
# Outline: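 Following a 2hr exposure of overnight-plated wild-type HCT-116 cells to DMSO-delivered compounds, CellTiter-Glo was added and luminescence recorded after 30min at room temperature.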
# [6] = qHTS assay to identify small molecule agonists of the sonic hedgehog signaling (Shh) pathway (AID 1259368; calls by dose curve;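 note: NIH/3T3-derived 3T3Gli1-Luc cells carrying a stable Gli1-driven firefly luciferase reporter; series mostly up to about 92 µM; nearly all actives have a fitted effect of over 15% in size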)
# Outline: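 NIH/3T3-derived 3T3Gli1-Luc cells with stably integrated Gli1-driven firefly luciferase, 2,000 cells/well, compounds added after 4 hr. Incubated 24 hr at 37C, 5% CO2; luminescence read after 30 min with luciferase reagent at room temperature.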
# [7] = qHTS assay to identify small molecule antagonists of the sonic hedgehog signaling (Shh) pathway (AID 1259369; calls by dose curve; note: nearly all actives have a fitted effect of over 45% in size; note: potency is the fitted concentration of half-maximal effect)
# Outline: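 NIH/3T3-derived Gli1-Luc reporter cells plated 4 h, dosed with compound, then stimulated with conditioned medium for 24 h at 37 C. Firefly luciferase luminescence read after 30 min with detection reagent at room temperature.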
# [8] = qHTS assay to identify small molecule agonists of the androgen receptor (AR) signaling pathway in the presence of an antagonist - cell viability counter screen (AID 1259379); note: nearly all actives have a fitted effect of over 25% in size; note: potency is the fitted concentration of half-maximal effect
# Outline: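 MDA-kb2 cells (MMTV-luciferase, AR/GR), 3,000/well, 5 h attachment, then 3.0 µM nilutamide (final) and compounds at 15 concentrations. Viability by CellTiter-Fluor fluorescence after 16 h at 37 °C, 0% CO2, in the reporter wells.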
# [9] = qHTS assay to identify small molecule agonists of the estrogen receptor beta (ER-beta) signaling pathway - cell viability counter screen (AID 1259380); note: nearly all actives have a fitted effect of over 30% in size; note: potency is the fitted concentration of half-maximal effect
# Outline: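 ER-beta-UAS-bla HEK293T cells in medium with 2% charcoal-stripped FBS, pre-incubated 6 hr, then treated 16 hr at 37C. Cytotoxicity read in the same wells by CellTiter-Glo luminescence after 30 min at room temperature.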
# [10] = qHTS assay to identify small molecule antagonists of the estrogen receptor beta (ER-beta) signaling pathway - cell viability counter screen (AID 1259382); note: nearly all actives have a fitted effect of over 55% in size; note: potency is the fitted concentration of half-maximal effect
# Outline: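 ER-beta-UAS-bla HEK293T cells in 2% charcoal-stripped FBS medium, treated with compound plus 1 nM 17-beta-estradiol for 16 h at 37C. Viability read by CellTiter-Glo luminescence after 30 min at room temperature in the same wells.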
# [11] = qHTS assay to identify small molecule agonists or antagonists of the thyroid stimulating hormone receptor (TSHR) signaling pathway - wild type cell line counter screen (AID 1259384; calls by dose curve)
# Outline: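 Counter screen in untransfected Hek293: compounds (15-point titration, triplicate) plus phosphodiesterase inhibitor Ro20-1724 added after 18 h plating; 30 min RT. Intracellular cAMP via competitive d2/cryptate immunoassay, 1 h incubation.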
# [12] = qHTS assay to identify small molecule antagonists of the estrogen receptor alpha (ER-alpha) signaling pathway using the BG1 cell line in the presence of 0.1 nM 17-beta-estradiol - cell viability counter screen (AID 1259241); note: nearly all actives have a fitted effect of over 40% in size; note: potency is the fitted concentration of half-maximal effect
# Outline: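 Measures cytotoxicity alongside the ER-alpha antagonist readout: VM7Luc4E2 cells, charcoal-stripped serum, 0.1 nM 17beta-estradiol final, 22 hr compound incubation at 37C, CellTiter-Fluor fluorescence.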
# [13] = qHTS assay to identify small molecule agonists of the sonic hedgehog signaling (Shh) pathway - cell viability counter screen (AID 1259366); note: nearly all actives have a fitted effect of over 50% in size; note: potency is the fitted concentration of half-maximal effect
# Outline: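 After a 4hr attachment at 37C, NIH/3T3 cells bearing an integrated Gli1-driven luciferase reporter were dosed with compounds. Treatment lasted 24hr, with the final hour including CellTiter-Fluor for a fluorescence viability measurement.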
# [14] = target: Estrogen receptor beta (Homo sapiens) (UniProt Q92731); assay: qHTS assay to identify small molecule antagonists of the estrogen receptor beta (ER-beta) signaling pathway (AID 1259378; active = well fitted inhibition curve with a large enough effect in the signal ratio in the repeat runs, not every such curve was filed as active; the % refers to the signal ratio)
# Estrogen receptor beta (Homo sapiens), sequence (Q92731 whole entry, looked up): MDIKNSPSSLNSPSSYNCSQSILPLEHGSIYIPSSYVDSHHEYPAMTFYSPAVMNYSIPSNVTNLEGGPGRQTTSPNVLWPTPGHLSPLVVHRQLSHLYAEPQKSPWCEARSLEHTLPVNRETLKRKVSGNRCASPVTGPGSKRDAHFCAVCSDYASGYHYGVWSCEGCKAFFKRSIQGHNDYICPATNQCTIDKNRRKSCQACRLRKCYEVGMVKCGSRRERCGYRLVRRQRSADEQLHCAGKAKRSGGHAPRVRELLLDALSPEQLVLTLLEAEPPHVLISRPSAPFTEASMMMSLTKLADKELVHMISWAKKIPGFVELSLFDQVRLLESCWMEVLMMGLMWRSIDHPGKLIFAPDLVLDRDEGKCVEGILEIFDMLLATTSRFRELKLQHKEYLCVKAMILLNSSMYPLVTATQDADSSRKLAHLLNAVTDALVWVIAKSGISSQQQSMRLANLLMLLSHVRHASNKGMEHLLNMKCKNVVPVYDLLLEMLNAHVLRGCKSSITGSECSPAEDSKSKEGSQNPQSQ
# Outline: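 Antagonist mode: compounds added to beta-lactamase reporter HEK293T ER-beta-UAS cells stimulated with E2 (1nM final), 16 hr at 37C. LiveBLAzer B/G FRET substrate, 2 hours room temperature, fluorescence read-out.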
# [15] = qHTS assay to identify small molecule antagonists of the sonic hedgehog signaling (Shh) pathway - cell viability counter screen (AID 1259367); note: nearly all actives have a fitted effect of over 55% in size; note: potency is the fitted concentration of half-maximal effect
# Outline: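 Using CellTiter-Fluor, viability of Gli1-Luc reporter 3T3 cells is read by fluorescence in the wells used for the Shh luciferase assay. Treatment lasts 23 hr with conditioned medium, then reagent 1 hr at 37C.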
# [16] = target: Estrogen receptor (Homo sapiens) (UniProt P03372); assay: qHTS assay to identify small molecule antagonists of the estrogen receptor alpha (ER-alpha) signaling pathway using the BG1 cell line in the presence of 0.1 nM 17-beta-estradiol (AID 1259244); note: nearly all actives have a fitted effect of over 50% in size; note: potency is the fitted concentration of half-maximal effect
# Estrogen receptor (Homo sapiens), sequence (P03372 whole entry, looked up): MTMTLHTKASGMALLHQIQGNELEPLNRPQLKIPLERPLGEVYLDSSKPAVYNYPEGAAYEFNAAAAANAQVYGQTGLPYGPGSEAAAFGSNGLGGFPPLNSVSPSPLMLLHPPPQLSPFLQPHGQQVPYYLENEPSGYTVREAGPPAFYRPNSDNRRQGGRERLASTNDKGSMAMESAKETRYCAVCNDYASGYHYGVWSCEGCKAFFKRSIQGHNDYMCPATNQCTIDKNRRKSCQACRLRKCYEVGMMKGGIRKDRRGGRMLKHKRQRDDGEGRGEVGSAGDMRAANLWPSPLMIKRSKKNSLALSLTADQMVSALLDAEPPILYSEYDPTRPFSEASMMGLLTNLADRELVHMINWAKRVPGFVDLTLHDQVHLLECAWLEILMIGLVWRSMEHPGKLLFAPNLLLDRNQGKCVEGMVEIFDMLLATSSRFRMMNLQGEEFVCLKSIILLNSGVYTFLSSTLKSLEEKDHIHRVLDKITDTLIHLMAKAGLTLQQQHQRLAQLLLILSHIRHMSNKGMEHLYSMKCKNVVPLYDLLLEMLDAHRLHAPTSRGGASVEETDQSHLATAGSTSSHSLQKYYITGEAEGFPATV
# Outline: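 VM7Luc4E2 cells (endogenous full-length ER-alpha, 4×ERE-luciferase), kept 5 days in phenol red-free, charcoal-stripped FBS medium; 4,000 cells/well. Compounds added with 0.1 nM (final) 17beta-estradiol, 22 hr at 37C; luminescence read with ONE-Glo after 30 min.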
# [17] = target: Estrogen receptor (Homo sapiens) (UniProt P03372); assay: qHTS assay to identify small molecule agonists of the estrogen receptor alpha (ER-alpha) signaling pathway in the presence of an antagonist (AID 1259383; calls by dose curve; note: nearly all actives have a fitted effect of over 15% in size; note: potency is the fitted concentration of half-maximal effect; for activation: top concentration of the series differs between compounds)
# Outline: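 VM7Luc4E2 cells express endogenous full-length ER-alpha with an ERE-luciferase reporter and were hormone-deprived for 5 days. Compounds at 15 concentrations were added with 10.0nM ICI-182,780 for 22hr at 37C. Luminescence was read with ONE-Glo.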
# [18] = target: Androgen receptor (Homo sapiens) (UniProt P10275); assay: qHTS assay to identify small molecule antagonists of the androgen receptor (AR) signaling pathway using the MDA cell line in the presence of 0.5 nM R1881 (AID 1259243); note: nearly all actives have a fitted effect of over 50% in size
# Androgen receptor (Homo sapiens), sequence (P10275 whole entry, looked up): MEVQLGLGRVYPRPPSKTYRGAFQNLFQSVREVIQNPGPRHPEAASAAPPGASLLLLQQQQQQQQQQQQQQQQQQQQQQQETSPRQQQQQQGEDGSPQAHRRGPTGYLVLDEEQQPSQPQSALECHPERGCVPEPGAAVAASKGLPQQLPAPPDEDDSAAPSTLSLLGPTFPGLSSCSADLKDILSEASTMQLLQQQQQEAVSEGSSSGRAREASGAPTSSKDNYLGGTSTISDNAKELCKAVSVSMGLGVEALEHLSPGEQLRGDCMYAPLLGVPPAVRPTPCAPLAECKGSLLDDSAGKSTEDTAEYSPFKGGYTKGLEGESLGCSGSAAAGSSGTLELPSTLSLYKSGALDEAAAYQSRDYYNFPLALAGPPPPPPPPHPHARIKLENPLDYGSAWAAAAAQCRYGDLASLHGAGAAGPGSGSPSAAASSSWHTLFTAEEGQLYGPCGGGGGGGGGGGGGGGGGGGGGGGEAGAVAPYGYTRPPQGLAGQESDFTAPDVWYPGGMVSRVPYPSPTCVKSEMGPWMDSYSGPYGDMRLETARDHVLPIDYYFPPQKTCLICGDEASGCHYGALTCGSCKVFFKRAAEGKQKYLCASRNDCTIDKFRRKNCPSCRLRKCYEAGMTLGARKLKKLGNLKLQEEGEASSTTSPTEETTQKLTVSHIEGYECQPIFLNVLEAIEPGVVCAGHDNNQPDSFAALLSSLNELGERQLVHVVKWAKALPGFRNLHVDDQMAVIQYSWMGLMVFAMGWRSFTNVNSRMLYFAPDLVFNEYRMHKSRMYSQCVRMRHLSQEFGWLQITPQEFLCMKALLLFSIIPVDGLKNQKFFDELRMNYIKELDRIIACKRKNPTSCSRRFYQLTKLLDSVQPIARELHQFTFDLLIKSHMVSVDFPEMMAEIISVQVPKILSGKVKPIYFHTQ
# Outline: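 MDA-kb2 cells (MMTV-luciferase, responsive to AR and GR) at 3,000/well, rested 5 h at 37C, 0% CO2, then given compounds plus 0.5 nM R1881 (final) for 16 hr. Luciferase read with ONE-Glo after 30 min at room temperature.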
# [19] = target: Androgen receptor (Homo sapiens) (UniProt P10275); assay: qHTS assay to identify small molecule agonists of the androgen receptor (AR) signaling pathway in the presence of an antagonist (AID 1259381; calls by dose curve; note: potency is the fitted concentration of half-maximal effect; nearly all actives have a fitted effect of over 15% in size)
# Outline: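 MDA-kb2 cells carrying MMTV-luciferase (AR/GR responsive), 3,000 cells/well, co-treated with 3.0 uM nilutamide final. Compounds at 15 concentrations, 16 hr at 37C without CO2. Luciferase luminescence read after 30 min with ONE-Glo.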
# [20] = target: Estrogen receptor beta (Homo sapiens) (UniProt Q92731); assay: qHTS assay to identify small molecule agonists of the estrogen receptor beta (ER-beta) signaling pathway (AID 1259377; active = well fitted activation curve with a large enough effect in the signal ratio in the repeat runs, not every such curve was filed as active; the % refers to the signal ratio)
# Outline: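 In HEK293T cells bearing a UAS-beta-lactamase reporter under ER-beta control, DMSO-delivered compounds were incubated for 16 hr at 37C. Activity was detected as fluorescence 2 hours after LiveBLAzer B/G FRET substrate addition.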
smiles,measurement,setting,value
CC/C(=C(\c1ccccc1)c1ccc(OCCN(C)C)cc1)c1ccccc1,Potency,[1],55.3 µM (active) and 54.9 µM (active) and 49 µM (active)
same,Potency,[2],61.1 µM (active) [middle of 4 runs]
same,Potency,[3],11.2 µM (active)
same,Potency,[4],inactive
same,Potency,[5],inactive
same,outcome,[6],inactive
same,Potency,[7],23.7 µM (active) [middle of 4 runs]
same,Potency,[8],69 µM (active) and 48.9 µM (active) and 48.6 µM (active)
same,Potency,[9],24.5 µM (active) [middle of 5 runs]
same,Potency,[10],27.3 µM (active) and 21.9 µM (active) and 29.8 µM (active)
same,Potency,[11],inactive
C1=CC2C3C=CC(C3)C2C1 (stereo unspecified),Potency,[1],inactive
same,Potency,[12],inactive
same,Potency,[2],inactive
same,PLD induction,[3],-3.38% [at 3.15 µM] (inactive)
same,Potency,[4],inactive
same,Potency,[5],inactive
same,Potency,[13],inactive
same,outcome,[6],inactive
same,Potency,[14],inactive
same,Potency,[8],inactive
same,Potency,[9],inactive
same,Potency,[10],inactive
same,Potency,[11],inactive
Cc1ccc(S(=O)(=O)O)cc1,Potency,[1],inactive
same,Potency,[12],inactive
same,Potency,[2],inactive
same,Potency,[4],inactive
same,Potency,[5],inactive
same,Potency,[13],inactive
same,outcome,[6],inactive
same,Potency,[7],inactive
same,Potency,[8],inactive
same,Potency,[9],inactive
same,Potency,[10],inactive
CC(=O)C(=O)O,Potency,[1],inactive
same,Potency,[12],inactive
same,Potency,[2],inactive
same,Potency,[4],inactive
same,Potency,[5],inactive
same,Potency,[13],inactive
same,Potency,[15],inactive
same,outcome,[6],inactive
same,Potency,[7],inactive
same,Potency,[8],inactive
same,Potency,[9],inactive
same,Potency,[10],inactive
same,Potency,[11],inactive
COc1ccc2cc(S(=O)(=O)N[C@H](CC(=O)N[C@H](Cc3ccc(CN4[C@H](C)CCC[C@@H]4C)cc3)C(=O)N(C)C(C)C)c3ccc4c(c3)OCO4)ccc2c1,Potency,[12],29 µM (active)
same,Potency,[2],46 µM (active)
same,Potency,[16],51.6 µM (active)
same,Potency,[4],inactive
same,Potency,[5],inactive
same,Potency,[13],25.8 µM (active)
same,Potency,[15],29 µM (active)
same,outcome,[6],inactive
same,Potency,[7],inactive
same,Potency,[8],51.6 µM (active)
same,Potency,[9],18.3 µM (active)
same,Potency,[10],29 µM (active)
same,Potency,[17],inactive
same,Potency,[11],inactive
Cn1c(=O)c2c(ncn2C)n(C)c1=O,Potency,[1],inactive
same,Potency,[2],inactive
same,Potency,[3],inactive
same,Potency,[4],inactive
same,Potency,[5],inactive
same,Potency,[13],inactive
same,outcome,[6],inactive
same,Potency,[7],17.4 µM (active) and inactive
same,Potency,[8],55.1 µM (active) and inactive
same,Potency,[9],inactive
same,Potency,[10],inactive
Nc1ccc2c(c1)CN1C(=O)c3ccccc3C1=N2,Potency,[1],10.4 µM (active)
same,"activity, negative = inhibition",[18],57.2% [at 19 µM] (inactive)
same,Potency,[16],3.26 µM (active)
same,Potency,[4],0.326 µM (active)
same,Potency,[5],11.6 µM (active)
same,"activity change, negative = inhibition",[7],-44.1% [at 19 µM] (inactive)
same,Potency,[9],5.8 µM (active)
same,Potency,[19],0.231 µM (active)
same,Potency,[17],0.092 µM (active)
same,cAMP activity change,[11],"-1.34% [at 18.9 µM, stronger effect = higher value] (inactive)"
O=C1NS(=O)(=O)c2ccccc21,Potency,[1],inactive
same,Potency,[12],inactive
same,Potency,[2],inactive
same,Potency,[3],inactive
same,Potency,[4],inactive
same,Potency,[5],inactive
same,Potency,[13],inactive
same,outcome,[6],inactive
same,Potency,[7],inactive
same,Potency,[8],inactive
same,Potency,[9],inactive
same,Potency,[10],inactive
same,Potency,[11],inactive
O=c1[nH]cc(F)c(=O)[nH]1,Potency,[1],inactive
same,Potency,[2],inactive
same,Potency,[16],12.7 µM (active) and inactive
same,Potency,[3],inactive
same,Potency,[4],inactive
same,Potency,[5],inactive
same,Potency,[13],inactive
same,outcome,[6],inactive
same,Potency,[7],inactive
same,Potency,[20],inactive
same,Potency,[14],inactive
same,Potency,[8],inactive
same,Potency,[9],10.1 µM (active) and 12.5 µM (active) and inactive
same,Potency,[10],14.2 µM (active) and inactive
same,Potency,[17],inactive
same,Potency,[11],inactive
NC(=O)n1c(O)c(C(=O)c2cccs2)c2cc(Cl)ccc21,Potency,[1],inactive
same,Potency,[12],16.8 µM (active)
same,Potency,[16],13.3 µM (active)
same,Potency,[3],inactive
same,Potency,[4],inactive
same,Potency,[5],inactive
same,outcome,[6],inactive
same,Potency,[7],10.6 µM (active)
same,Potency,[8],29.8 µM (active)
same,Potency,[10],inactive
same,Potency,[17],inactive
same,Potency,[11],inactive
NS(=O)(=O)O,Potency,[1],inactive
same,Potency,[12],inactive
same,Potency,[2],inactive
same,Potency,[4],inactive
same,Potency,[5],inactive
same,Potency,[13],inactive
same,outcome,[6],inactive
same,Potency,[7],inactive
same,Potency,[20],inactive
same,Potency,[14],inactive
same,Potency,[8],inactive
same,Potency,[9],inactive
same,Potency,[10],inactive
CCN(Cc1c(F)cccc1Cl)c1c([N+](=O)[O-])cc(C(F)(F)F)cc1[N+](=O)[O-],Potency,[1],inactive
same,Potency,[12],inactive
same,Potency,[2],inactive
same,Potency,[4],inactive
same,Potency,[5],inactive
same,Potency,[13],inactive
same,outcome,[6],inactive
same,Potency,[7],inactive
same,Potency,[8],inactive
same,Potency,[9],30.6 µM (active)
same,Potency,[10],43.3 µM (active)
same,Potency,[17],inactive
C=C1CC[C@H](O)C/C1=C\C=C1/CCC[C@]2(C)[C@@H]([C@H](C)CCCC(C)C)CC[C@@H]12,Potency,[1],inactive
same,Potency,[12],inactive
same,Potency,[2],inactive
same,Potency,[3],inactive
same,Potency,[4],inactive
same,Potency,[5],inactive
same,outcome,[6],inactive
same,Potency,[7],17.1 µM (active)
same,Potency,[9],42.9 µM (active)
same,Potency,[10],30.4 µM (active)
same,Potency,[17],inactive
same,Potency,[11],inactive
